Experimental data as given in PubChem BioAssay AID1159580 (chemical genetic matrix, 2015).
Hit rate of the full screen: of about 5,500 compounds, about 2,000 (36%) were called active. About 18% were inconclusive and are not listed. Rule as the data show it: active = normalized growth mostly below about 0.91 (no sharp cut-off); inconclusive = no clear call, values can overlap the other calls; inactive = mostly above about 0.92. The list shows a part of the results.

Test: chemical genetic growth profiling, strain panel (AID 1159580);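 also: tested at 20 µM; growth read once vehicle control cultures reached saturation at 30 °C; 1 = growth at the plate median or of vehicle wells; lower values mean less growth of the strain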
Details: S. cerevisiae deletion strains, growth OD
[1] = locus YAL013W, strain DEP1, hits give low values
[2] = locus YBR229C, strain ROT2, hits give low values
[3] = locus YCL061C, strain MRC1, hits give low values
[4] = locus YDL101C, strain DUN1, hits give low values
[5] = locus YDR150W, strain NUM1, hits give low values
[6] = locus YEL061C, strain CIN8, hits give low values
[7] = locus YGR078C, strain PAC10, hits give low values
[8] = locus YHR030C, strain SLT2, hits give low values
[9] = locus YHR087W, strain rtc3, hits give low values
[10] = locus YJR043C, strain POL32, hits give low values
[11] = locus YJR075W, strain HOC1, hits give low values
[12] = locus YLR039C, strain RIC1, hits give low values
[13] = locus YLR058C, strain SHM2 (second series), hits give low values
[14] = locus YLR085C, strain ARP6, hits give low values
[15] = locus YLR262C, strain YPT6, hits give low values
[16] = locus YML094W, strain GIM5, hits give low values
[17] = locus YMR219W, strain ESC1, hits give low values
[18] = locus YMR263W, strain SAP30, hits give low values
[19] = locus YMR307W, strain GAS1, hits give low values
[20] = locus YNL153C, strain GIM3, hits give low values
[21] = locus YNL298W, strain CLA4 (second series), hits give low values
[22] = locus YNL322C, strain KRE1, hits give low values
[23] = locus YNR030W, strain Alg12, hits give low values
[24] = locus YPL055C, strain LGE1, hits give low values
[25] = locus YPL241C, strain CIN2, hits give low values
[26] = locus YPR135W, strain CTF4, hits give low values
[27] = locus YAR019C, strain CDC15, hits give low values
[28] = locus YBL105C, strain PKC1, hits give low values
[29] = locus YBR135W, strain CKS1, hits give low values
[30] = locus YBR136W, strain MEC1, hits give low values
[31] = locus YBR160W, strain CDC28, hits give low values
[32] = locus YDL017W, strain CDC7, hits give low values
[33] = locus YDL028C, strain MPS1, hits give low values
[34] = locus YDL108W, strain KIN28, hits give low values
[35] = locus YDL132W, strain cdc53, hits give low values
[36] = locus YDL214C, strain PRR2, hits give low values
[37] = locus YDR052C, strain DBF4, hits give low values
[38] = locus YDR054C, strain cdc34, hits give low values
[39] = locus YDR226W, strain ADK1, hits give low values
[40] = locus YDR477W, strain SNF1, hits give low values
[41] = locus YER123W, strain YCK3, hits give low values
[42] = locus YER133W, strain GLC7, hits give low values
[43] = locus YFL009W, strain cdc4, hits give low values
[44] = locus YFL029C, strain CAK1, hits give low values
[45] = locus YFR003C, strain YPI1, hits give low values
[46] = locus YFR019W, strain FAB1, hits give low values
[47] = locus YFR028C, strain CDC14, hits give low values
[48] = locus YGR040W, strain KSS1, hits give low values
[49] = locus YGR052W, strain FMP48, hits give low values
[50] = locus YGR092W, strain DBF2, hits give low values
[51] = locus YHR079C, strain IRE1, hits give low values
[52] = locus YHR082C, strain KSP1, hits give low values
[53] = locus YHR205W, strain SCH9, hits give low values
[54] = locus YIL147C, strain SLN1, hits give low values
[55] = locus YJL095W, strain BCK1, hits give low values
[56] = locus YJL128C, strain PBS2, hits give low values
[57] = locus YJL157C, strain FAR1, hits give low values
[58] = locus YJR016C, strain ILV3, hits give low values
[59] = locus YJR066W, strain TOR1 (second series), hits give low values
[60] = locus YJR066W, strain TOR1, hits give low values
[61] = locus YKL048C, strain ELM1, hits give low values
[62] = locus YKL067W, strain YNK1, hits give low values
[63] = locus YKL101W, strain HSL1, hits give low values
[64] = locus YKL193C, strain SDS22, hits give low values
[65] = locus YKL203C, strain TOR2, hits give low values
[66] = locus YLR113W, strain HOG1, hits give low values
[67] = locus YLR133W, strain CKI1, hits give low values
[68] = locus YLR403W, strain SFP1, hits give low values
[69] = locus YML070W, strain DAK1, hits give low values
[70] = locus YMR001C, strain CDC5, hits give low values
[71] = locus YMR205C, strain PFK2 (second series), hits give low values
[72] = locus YMR277W, strain FCP1, hits give low values
[73] = locus YNL006W, strain LST8, hits give low values
[74] = locus YNL020C, strain ARK1, hits give low values
[75] = locus YNL161W, strain CBK1, hits give low values
[76] = locus YNL183C, strain NPR1, hits give low values
[77] = locus YNL207W, strain RIO2, hits give low values
[78] = locus YNL222W, strain SSU72, hits give low values
[79] = locus YNL307C, strain MCK1 (second series), hits give low values
[80] = locus YOL078W, strain AVO1, hits give low values
[81] = locus YOL136C, strain PFK27, hits give low values
[82] = locus YOR061W, strain CKA2, hits give low values
[83] = locus YOR119C, strain RIO1, hits give low values
[84] = locus YOR231W, strain MKK1, hits give low values
[85] = locus YOR329C, strain SCD5, hits give low values
[86] = locus YPL031C, strain PHO85, hits give low values
[87] = locus YPL153C, strain RAD53, hits give low values
[88] = locus YPL204W, strain HRR25, hits give low values
[89] = locus YPL209C, strain IPL1, hits give low values
[90] = locus YPL256C, strain CLN2, hits give low values
[91] = locus YPR025C, strain CCL1, hits give low values
[92] = locus YPR106W, strain ISR1, hits give low values
[93] = locus YPR111W, strain DBF20, hits give low values
[94] = strain NNK1, hits give low values
[95] = strain TSCII, hits give low values
[96] = locus YOL006C, strain TOP1, hits give low values

Measured: normalized growth

Cc1[nH]ncc1-c1ccccc1
inactive: [1] 1 | [2] 0.978 | [3] 0.973 | [4] 0.979 | [5] 1.01 | [6] 0.986 | [7] 0.998 | locus YGR229C, strain SMI1, hits give low values 0.999 | [8] 0.981 | [9] 1.02 | locus YJL187C, strain SWE1, hits give low values 0.983 | [10] 0.984 | [11] 1.02 | [12] 0.873 | [13] 0.986 | [14] 0.994 | [15] 0.896 | [16] 0.974 | [17] 0.995 | [18] 0.967 | [19] 0.933 | locus YNL128W, strain TEP1, hits give low values 0.993 | [20] 0.961 | [21] 0.98 | [22] 1.01 | [23] 0.991 | [24] 1.07 | [25] 0.986 | [26] 0.921

Cc1c2c(=O)[nH]ncc2c(-c2ccccc2)n1-c1ccc([N+](=O)[O-])cc1
inactive: [27] 0.99 | [28] 0.999 | [29] 0.998 | [30] 0.993 | [31] 0.99 | [32] 0.999 | [33] 0.987 | [4] 0.991 | [34] 0.989 | [35] 0.991 | [36] 0.953 | [37] 1 | [38] 1 | [39] 0.991 | [40] 0.925 | [41] 0.958 | [42] 0.946 | [43] 0.975 | [44] 0.977 | [45] 0.99 | [46] 0.95 | [47] 0.978 | [48] 0.939 | [49] 1.01 | [50] 1 | [51] 0.994 | [52] 1.01 | [53] 0.937 | [54] 0.993 | [55] 0.903 | [56] 0.988 | [57] 0.971 | [58] 0.986 | [59] 0.928 | [60] 0.954 | [61] 0.94 | [62] 0.935 | [63] 0.968 | [64] 0.996 | [65] 1.03 | [66] 0.871 | [67] 0.975 | [68] 0.963 | [69] 0.93 | [70] 0.989 | [71] 0.956 | [72] 0.979 | [73] 0.983 | [74] 0.975 | [75] 0.998 | [76] 1.03 | [77] 1 | [78] 0.98 | [79] 0.949 | [80] 0.995 | [81] 0.938 | [82] 0.955 | [83] 0.975 | [84] 0.936 | [85] 0.993 | [86] 0.941 | [87] 0.939 | [88] 0.933 | [89] 1 | [90] 0.931 | [91] 0.988 | [92] 1.01 | [93] 1 | [94] 1.01 | [95] 0.987
active: [8] 0.812

COc1ccc(NS(=O)(=O)c2c(C)noc2C)cc1
inactive: [1] 1.03 | [2] 1.02 | [3] 1 | [4] 1.02 | [5] 0.995 | [6] 1.03 | [7] 1.04 | [8] 1.06 | [9] 1.02 | [10] 0.995 | [11] 1.02 | locus YKL190W, strain CNB1, hits give low values 1 | [12] 1.02 | [13] 1 | [14] 1.02 | [15] 1.01 | [16] 1.07 | [17] 0.996 | [18] 0.993 | [19] 0.941 | [20] 1.02 | [21] 1.02 | [22] 1.01 | [23] 1.04 | [96] 1.03 | [24] 1.06 | [25] 0.911 | [26] 1.02

Cc1nn(Cc2ccc(C(=O)Sc3ccc(C(F)(F)F)cn3)o2)c(C)c1Br
inactive: [27] 0.965 | [28] 0.966 | [29] 0.955 | [30] 0.971 | [31] 0.967 | [32] 0.969 | [33] 0.969 | [4] 0.963 | [34] 0.961 | [35] 0.952 | [36] 0.882 | [37] 0.97 | [38] 0.953 | [39] 0.955 | [40] 0.834 | [41] 0.878 | [42] 0.898 | [43] 0.957 | [44] 0.962 | [45] 0.968 | [46] 0.932 | [47] 0.963 | [48] 0.81 | [49] 0.871 | [50] 0.855 | [51] 0.858 | [52] 0.763 | [54] 0.969 | [55] 0.827 | [56] 0.871 | [57] 0.911 | [58] 0.955 | [59] 0.885 | [60] 0.76 | [61] 0.896 | [62] 0.898 | [63] 0.861 | [64] 0.956 | [65] 0.892 | [67] 0.871 | [68] 0.722 | [69] 0.894 | [70] 0.958 | [71] 0.881 | [72] 0.963 | [73] 0.972 | [74] 0.882 | [75] 0.965 | [76] 0.777 | [77] 0.953 | [78] 0.963 | [79] 0.781 | [80] 0.961 | [81] 0.872 | [82] 0.816 | [83] 0.879 | [84] 0.847 | [85] 0.978 | [86] 0.867 | [87] 0.934 | [88] 0.925 | [89] 0.974 | [91] 0.965 | [92] 0.958 | [93] 0.93 | [94] 0.928 | [95] 0.961
active: [8] 0.615 | [53] 0.566 | [66] 0.677 | [90] 0.799

CCn1nc(C)c(Br)c1-c1nc(-c2ccc(C(F)(F)F)cc2)no1
inactive: [1] 1 | [2] 0.999 | [4] 1.02 | [5] 0.902 | [6] 1.01 | [7] 1.01 | [8] 1.08 | [9] 1 | [10] 1.01 | [11] 1 | [12] 0.982 | [13] 1.01 | [14] 1.14 | [15] 1.03 | [16] 1.03 | [17] 0.999 | [18] 1.02 | [19] 1.15 | [20] 0.985 | [21] 1.04 | [22] 1.01 | [23] 1.02 | [96] 1.14 | [24] 0.914 | [25] 0.981 | [26] 1.02
